High-throughput results as filed in PubChem BioAssay.
Hits are enriched below; roughly 10% of the tested compounds scored in any of these assays.
PNC assembly inh: High Content Assay for Compounds that inhibit the Assembly of the Perinucleolar Compartment | PC3M PTB-GFP, PNC prevalence imaging, 16 h; active compounds read low | activity change (PNC), negative = inhibition, % at 10 µM | AID 2417, 2010 | 140,000 compounds, 3.1% hits;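 active means readout at or below -70, meaning at least 70% loss of cells showing the perinucleolar compartment, a nuclear body marking cancer cells; inconclusive means readout between -30 and a set limit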;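 further: plate controls were DMSO wells for no effect and camptothecin positive control wells for full effect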
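Compounds are pinned in duplicate onto adhered PC3M cells stably expressing GFP-tagged PTB and incubated 16 h at 37 C. Cells are then fixed, nuclei stained with Hoechst, and PNC-positive cells counted.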
12-hLO inh: qHTS Assay for Inhibitors of 12-hLO (12-human lipoxygenase); Potency, µM (series often up to 57.1 µM), for the others: at the highest dose activity change, negative = inhibition, hits mostly inhibitors; purified 12-hLO, xylenol orange hydroperoxide absorbance; Polyunsaturated fatty acid lipoxygenase ALOX12 (Homo sapiens), P18054; 150,000 compounds, 0.12% hits; active means well fitted inhibition curve with a large enough effect; inconclusive means small, poorly fitted or top-dose-only effect; further: potency means the concentration at half of the fitted maximal effect; nearly all actives have a fitted effect of over 55% in size
Target sequence (P18054 whole entry, looked up): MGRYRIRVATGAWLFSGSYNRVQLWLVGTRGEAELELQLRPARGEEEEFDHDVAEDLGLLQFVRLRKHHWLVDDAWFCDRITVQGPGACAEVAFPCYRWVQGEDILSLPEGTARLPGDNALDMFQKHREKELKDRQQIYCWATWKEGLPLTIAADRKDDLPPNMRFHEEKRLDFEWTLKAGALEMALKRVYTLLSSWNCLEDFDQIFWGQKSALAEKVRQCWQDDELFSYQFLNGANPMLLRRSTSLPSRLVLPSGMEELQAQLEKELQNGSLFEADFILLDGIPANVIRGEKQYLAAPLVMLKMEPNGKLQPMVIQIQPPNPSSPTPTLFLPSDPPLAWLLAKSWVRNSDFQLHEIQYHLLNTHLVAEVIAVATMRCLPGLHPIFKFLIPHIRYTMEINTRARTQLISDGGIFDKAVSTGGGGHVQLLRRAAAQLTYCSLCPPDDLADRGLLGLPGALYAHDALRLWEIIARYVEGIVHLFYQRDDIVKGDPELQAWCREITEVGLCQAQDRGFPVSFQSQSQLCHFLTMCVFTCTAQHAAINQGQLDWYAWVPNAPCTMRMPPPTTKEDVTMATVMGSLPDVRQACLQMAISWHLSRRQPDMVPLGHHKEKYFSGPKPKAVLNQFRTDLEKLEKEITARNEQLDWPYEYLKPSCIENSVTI
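Hydroperoxide formation by human 12-lipoxygenase from 40 uM arachidonic acid was followed colorimetrically via ferric-xylenol orange complex, using the 573/405 nm absorbance ratio. Enzyme concentration was 150 nM, with 30 min reaction at room temperature.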
ALDH1A1 block: qHTS Assay for Inhibitors of Aldehyde Dehydrogenase 1 (ALDH1A1). 220,000 compounds, 7.3% hits. Potency, µM (highest dose often 75.3 µM), inactives show at the top dose activity, negative = inhibition, actives largely listed as inhibitors. Purified ALDH1A1, NADH fluorescence, propionaldehyde substrate. AID 1030, 2008. Aldehyde dehydrogenase 1A1 (Homo sapiens), P00352;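 further: potency means the concentration at half of the fitted maximal effect; plate controls were no enzyme wells and a reference inhibitor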
LMNA splice mod: qHTS Assay for Modulators of Lamin A Splicing; HeLa LMNA splicing GFP/RFP minigene ratio, 48 h; Potency, µM (series often up to 46.1 µM), for the others: at the highest dose ratio change, negative = inhibition, actives largely listed as inhibitors; 200,000 compounds, 0.01% hits; AID 1487, 2009; active means well fitted inhibition curve with a large enough effect in the signal ratio, with a control signal flat, not every such curve was filed as active; inconclusive means small, poorly fitted or top-dose-only effect, or effect the other way, or a change in a side signal; the % refers to the signal ratio; further: potency means the concentration at half of the fitted maximal effect
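Read-out is the ratio of GFP to DsRed2 object intensity, acquired by 488 nm laser-scanning cytometry on HeLa lamin A-EGFP minigene reporter cells. Compound incubation 48 hrs at 37 °C in Opti-MEM with 2% FBS; DMSO 0.5% final.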
HPGD inh: qHTS Assay for Inhibitors of HPGD (15-Hydroxyprostaglandin Dehydrogenase) | purified HPGD, NADH fluorescence kinetic, PGE2 substrate | AID 894, 2007 | Potency, µM, inactives show top-dose activity change, negative = inhibition, most hits filed as inhibitors | 150,000 compounds, 4.3% hits | 15-hydroxyprostaglandin dehydrogenase [NAD(+)] (Homo sapiens), P15428; further: potency means the concentration at half of the fitted maximal effect
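NADH formation kinetics: reaction with 30 uM PGE2 and 1 mM NAD+ (final), 20 nM enzyme, Tris-HCl pH 8 with Tween 20, after 15 min compound preincubation at room temperature. Fluorescence change, last versus first of five reads.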
Numbers without * were called inactive; ? = inconclusive; . = not tested or not shown; [ ] = remark or other dose. Unless noted, the call rests on the fitted dose curve; in most records, active means well fitted inhibition curve with a large enough effect (not every such curve was filed as active); inconclusive means small, poorly fitted or top-dose-only effect, or another doubt; inactive means no such curve, though single readings can be large or run the other way. Unless noted, on the % scale 0 is the no-effect control and ±100 the full control effect.

SMILES	PNC assembly inh	12-hLO inh	ALDH1A1 block	LMNA splice mod	HPGD inh
O=C(CN1CCN(C/C=C/c2ccccc2)CC1)Nc1cc([N+](=O)[O-])ccc1Cl	-124*	-5%	10µM*	?	-9%
O=C(NCc1ccc2c(c1)OCO2)c1ccc(CS(=O)(=O)c2ccc(Br)cc2)o1	-87*	-12%	-10%	?	4%
C=CCO/N=C(/C)c1ccc(Oc2cnccn2)cc1	.	.	8%	.	.
Cc1ccc(CNC(=O)Cc2c(C(=O)O)c(C)cn2C)cc1	.	.	.	14%[46 µM]	.
Cc1cc(SCC(=O)NCc2ccc(F)cc2)nc(=O)[nH]1	.	.	.	10%[46 µM]	.
O=C(/C=C/c1ccccc1Cl)NCc1ccccc1	-27	3%	-10%	7%[0.0737 µM]	-29%
Cc1ccc(-c2nc3ccc(NS(=O)(=O)c4ccccc4)cc3[nH]2)o1	52	1%	8.9µM*	-14%	40%
COc1ccc(C(=O)N2CCCC(c3ccccc3)C2)cc1 (centres undefined)	48	4%	?	?	16µM*
Cc1ccc(-c2nc(CSCC(=O)N3CCOCC3)c(C)o2)cc1	16	1%	?	?	-16%
Cc1ccccc1-n1ncc2c(SCC(=O)N3c4ccccc4CC3C)ncnc21 (centres undefined)	17	-2%	14µM*	?	3%
Oc1cccc(/C=N/NC(=S)Nc2cccnc2)c1O	?	-28%	?	?	32µM*
CCOC(=O)c1c(NC(=O)c2ccc(Cl)s2)sc(C)c1C	28	-10%	?	-12%	?
CCCCn1c(CN2CCN(C(=O)c3ccco3)CC2)nc2c1c(=O)n(C)c(=O)n2C	-2	0%	22µM*	-10%	-7%
CCCOC(=O)/C(=C\C=C\c1ccco1)NC(=O)c1ccccc1	.	.	20µM*	.	.
CCN(CC)c1ccc(/C=N/NC(=O)c2ccco2)cc1	-94*	0%	10µM*	?	-29%
CCO/C=C/C(O)(CNC(=O)c1ccc(C(C)(C)C)cc1)C(F)(F)F (centres undefined)	-11	-7%	-7%	?	25µM*
Cc1cc(C(F)(F)F)n(-c2nc(C(=O)NN)cs2)n1	.	.	2.2µM*	-14%[46 µM]	.
COC(=O)c1ccccc1NC(=O)CNc1cc(Cl)ccc1N1CCOCC1	-29	-10%	32µM*	-2%	-24%
CC(=O)Nc1ccc(SCC(=O)Nc2ccc(Cl)cn2)cc1	.	.	-3%	.	.
O=C(N/N=C/c1cccs1)c1cc(-c2ccc3ccccc3c2)n[nH]1	-18	1%	12%	-7%	-29%
O=C(C1CCN(C2CC(=O)N(Cc3ccccc3)C2=O)CC1)N1CCCCCC1 (centres undefined)	-1	0%	11µM*	12%	?
Cc1ccc(NC(=O)N2CCc3ccccc32)cc1	-14	14%	0%	-12%	-9%
O=C(CN1C(=O)S/C(=C/C=C/c2ccccc2)C1=O)Nc1ccc(C(=O)O)cc1	.	.	-7%	.	.
COc1ccc(N2CCN(C(=O)C(C)(C)Oc3ccc(Cl)cc3)CC2)cc1	?	1%	10µM*	?	-14%
NC(C(=O)NC1C(=O)N2C(C(=O)O)=C(Cl)CSC12)c1ccccc1 (centres undefined)	.	-4%	16µM*	.	?
SMILES	PNC assembly inh	12-hLO inh	ALDH1A1 block	LMNA splice mod	HPGD inh
CCN1CCCC1CN(Cc1cc2ccc(C)c(C)c2[nH]c1=O)C(=O)Nc1ccccc1OC (centres undefined)	-3	-2%	13µM*	7%	-13%
CN(c1cccc(Cl)c1)S(=O)(=O)c1cccc(C(=O)Nc2ccc3c(c2)CCC3)c1	?	-3%	11µM*	?	-20%
CCOC(=O)Nc1ccc(OCc2nnc3c4ccccc4c(C)nn23)cc1	.	.	0%	.	.
C[N+]1(CCC(=O)c2ccccc2)CCCCC1	20	0%	1.3µM*	5%	32µM*
Cc1cccc(NC(=S)NCCC(C)C)c1	-5	5%	-5%	?	28µM*
O=C(Nc1ccc(N2CCOCC2)c2nonc12)C1CCCC1	-8	-3%	?	-5%	-19%
COc1cc(OC)c(OC)cc1CN1CCc2nc(Nc3ccc4c(c3)OCCO4)ncc2C1	.	.	.	-13%[46 µM]	.
CCc1cnc2c(c1SC(C(C)=O)C(=O)N(C)C)c(=O)n(C)c(=O)n2C (centres undefined)	.	.	.	-6%[46 µM]	.
CCOc1cc(/C=C2/C(=O)ON=C2C)ccc1OCc1ccccc1F	85	-10%	5µM*	?	1.6µM*
Cc1ccc(CNC(=O)Cn2ccn(-c3cc(C)cc(C)c3)c(=O)c2=O)cc1	.	.	.	-1%[46 µM]	.
O=C1CC(N2CCN(c3ccc(O)cc3)CC2)C(=O)N1Cc1cccs1 (centres undefined)	-26	-3%	25µM*	?	-1%
CCOC(=O)c1ccc(Oc2cc(C)nc(SC)n2)cc1	-100*	-1%	-15%	?	-12%
COc1ccc(-c2nnc(SCC(=O)Nc3cc(S(=O)(=O)N4CCCCC4)ccc3Cl)n2N)cc1	45	4%	-7%	?	-12%
Cc1nc(N2CCN(C(=O)CCC(=O)O)CC2)c2c(C)c(C)sc2n1	15	-5%	4%	7%	35µM*
CS(=O)(=O)Nc1cccc(-c2ccc3ncnc(NCCN4CCOCC4)c3c2)c1	.	.	22%	-9%	.
COc1ccc(CCNc2nc(-c3sc(N)nc3C)cs2)cc1OC	-108*	-2%	?	-11%	-10%
Cc1cccc(-c2nc3scc(CCNC(=O)c4ccc(Br)o4)n3n2)c1	.	.	.	-4%[46 µM]	.
CCC(C)(C)n1nnnc1C(c1ccc(C)cc1)N1CCC(C)CC1 (centres undefined)	?	-3%	-3%	2%	-3%
Cc1noc(C)c1C(=O)N1CCC2(CCCN(C(=O)NC(C)C)C2)CC1	.	0%	16%	.	-8%
c1ccc(Cn2ncc3c(NCc4ccco4)ncnc32)cc1	-105*	-9%	?	1%	.
COc1ccc(CCSc2nnc(C3CCCCC3)n2N)cc1	22	3%	-8%	-9%	20µM*
CCCCC(CC)COC(=O)C(C#N)=C(c1ccccc1)c1ccccc1 (centres undefined)	.	-2%[0.00818 µM]	-13%	?	-6%
Cc1ccc(-n2ncc3c(NCc4ccccn4)ncnc32)c(C)c1	38	-3%	?	?	13µM*
Cn1ncc(C(=O)N2CCN(c3ccc(F)cc3)CC2)c1C1CCN(C(=O)OC(C)(C)C)CC1	.	.	.	11%[46 µM]	.
O=C(CSc1nc2ccccc2nc1Cc1ccccc1)Nc1ccc2c(c1)OCO2	.	.	.	6%[46 µM]	.
